Screens from PubChem.
Only some compounds are listed: those with a hit (about 7% of all), similar ones and a draw of the others.
DRD3 agonist: agonists of human D3 dopamine receptor. actives 0.58% (n = 410,000). P35462. max activation, %. D3R DiscoveRx beta-arrestin cells, luminescence, 90 min; in the data active = max activation above about 30%; note: 0% is about no effect
Target sequence (P35462 whole entry, looked up): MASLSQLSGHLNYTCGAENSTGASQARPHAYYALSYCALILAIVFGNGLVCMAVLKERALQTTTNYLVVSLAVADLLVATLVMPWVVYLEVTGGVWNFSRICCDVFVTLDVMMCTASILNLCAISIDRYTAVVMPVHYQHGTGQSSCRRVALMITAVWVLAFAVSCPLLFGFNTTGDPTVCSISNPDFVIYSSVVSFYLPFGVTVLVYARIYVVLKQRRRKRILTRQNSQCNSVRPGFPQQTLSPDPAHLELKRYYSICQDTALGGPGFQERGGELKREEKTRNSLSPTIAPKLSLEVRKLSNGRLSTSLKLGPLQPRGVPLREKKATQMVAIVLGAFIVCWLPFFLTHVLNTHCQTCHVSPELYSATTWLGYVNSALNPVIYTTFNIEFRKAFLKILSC
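Agonist mode: compounds and dopamine controls were applied to plated cells for 90 min at 37 degrees C after an overnight attachment at 1500 cells/well. Luminescent read-out followed 30 - 60 minutes at room temperature with DiscoveRx detection reagent.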
IL1B secr inh: blocks inflammasome-driven IL-1 beta release | THP-1 LPS/ATP IL-1B secretion, AlphaLISA, 16 h; active compounds read low | activity change, % at 57.5 µM | actives 4.7% (n = 360,000) | AID 743279; in the data active = activity change below about -50%; inconclusive = mostly about -30% to -49%; note: % is set by controls: 0 for no effect and ±100 for the full control effect
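Secreted IL-1B measured by AlphaLISA bead assay after 16 h compound exposure of THP-1 cells; compounds (final up to 57.5 uM) added 1 h before LPS (250 ng/mL) and ATP (1.25 mM) stimulation; lower signal means less secretion.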
ATXN2 expr inh: inhibitors of ATXN2 expression | Potency, µM (titrated, usually from 57 µM), inactives show at the top dose activity change, negative = inhibition, most hits filed as inhibitors | HEK-293 ATXN2-luciferase reporter, luminescence, 24 h | actives 0.72% (n = 360,000) | AID 1745845; note: potency is the fitted concentration of half-maximal effect; % is set by controls: 0 for no effect and ±100 for the full control effect; nearly all actives have a fitted effect of over 55% in size
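qHTS (up to 57 uM final) was run with 24 h compound exposure of reporter cells at 37 °C. Each well was multiplexed: SteadyGlo luminescence measured ATXN2-luciferase expression after a fluorogenic Gly-Phe-AFC viability readout (25 uM final).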
D3 antag: D3 dopamine receptor (human) antagonism; actives 2.5% (n = 360,000); AID 652054; max response, negative = inhibition, %; D3R cells, DiscoveRx beta-arrestin luminescence, antagonist mode; active compounds read low; P35462; in the data active = max response below about -50%; inconclusive = no clear call, values can overlap the other calls; note: % is set by controls: 0 for no effect and ±100 for the full control effect
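Cells expressing the human receptor were seeded at 1500 cells/well, incubated overnight at 37 degrees C in 5% CO2, then exposed to library compounds with dopamine controls for 90 minutes at 37 degrees C before luminescent detection.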
S2 tox: reduces viability in counter-screen for ATXN expression inhibitors; actives 0.49% (n = 400,000); S2 cells (HEK-293 line with an ATXN2-luciferase reporter) viability, CellTiter-Fluor protease fluorescence, 24 h; AID 651635; Potency, µM (titrated, usually from 56.7 µM), hits mostly cytotoxic; note: potency is the fitted concentration of half-maximal effect; nearly all actives have a fitted effect of over 40% in size
a7 integrin act: activators of alpha7 integrin expression for muscular dystrophy | AID 624291 | Potency, µM (titrated, usually from 38.3 µM), inactives show at the top dose activation, hits mostly activators | alpha7betagal myoblasts, beta-gal FDG fluorescence, 48 h | actives 0.064% (n = 350,000);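 note: potency is the fitted concentration of half-maximal effect; 100% = response of the positive control SU9516; nearly all actives have a fitted effect of over 60% in size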
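Alpha7betagal+/- myoblasts (passage 13) were plated 16-24 hr, then exposed to compounds (1:260 dilution of DMSO stock) for 48 hours at 37C. After MPER lysis, β-galactosidase reporter activity was read as FDG fluorescence (ex 480/em 540) after 30 minutes.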
An asterisk follows results filed as active; i = inactive; ? = inconclusive; nt = not tested or not shown; [ ] = another dose, or the depositor's remark. Unless noted, calls come from the whole dose curve; as a rule, active = well fitted curve in the direction sought with a large enough effect; inconclusive = small, poorly fitted or top-dose-only effect, or another doubt; inactive = no such curve, though single readings can be large; an effect the other way counts as inactive or inconclusive.

SMILES	DRD3 agonist	IL1B secr inh	ATXN2 expr inh	D3 antag	S2 tox	a7 integrin act
CSc1nnc(C2CCN(CC(=O)Nc3ccccc3N3CCOCC3)CC2)n1C(C)C	-6	-10	-6%	-7	i	-32%
CC(=O)Nc1ccc2c(c1)nc(CN1CCCC1)n2C	-33	47	-7%	-50*	i	0%
CC(C)c1ccc2c(c1)-c1ccccc1S(=O)(=O)N2CC(=O)N1CCCCC1	-9	nt	29%	nt	?	nt
C=C1C(=O)OC2C=C(CO)CCC=C(CO)CC(OC(=O)C(C)C)C12 (stereo not drawn)	1	-101*	?	?	?	-47%
Cc1ccc2c(c1)c1c(n2CC(O)Cn2nc(C)c(Br)c2C)CCCC1 (stereo not drawn)	2	-21	-23%	-11	i	-60%
COc1ccc(NC(=O)CN(C)C(=O)CCC2CCCC2)cc1	-4	-13	-22%	-6	i	-8%
Cc1ccc(-n2cc(CNCCCn3cccn3)c(-c3cccc(C)c3)n2)cc1	-20	-99*	32µM*	-73*	nt	-73%
COc1ccc(S(=O)(=O)n2cnc3cc(C)c(C)cc32)cc1C	12	-53*	-10%	7	i	-40%
CCOC(=O)C1CCN(C(=O)c2cc3ccc4ccc(C)[nH]c4c3n2)CC1	-6	nt	6%	nt	i	nt
CCCn1cnc2c(c1=O)c1nc3ccccc3nc1n2CCc1ccccc1	19	-19	-5%	-53*	i	18%
COc1ccccc1-c1cc(C(F)(F)F)nc(S(=O)(=O)CCCC(=O)O)n1	-25	-87*	?	-23	?	-15%
O=C(NC(=S)NC1CCN(Cc2ccccc2)CC1)c1ccc(F)cc1	-13	-26	-16%	?	i	?
O=C(N/N=C/c1ccc(O)cc1O)c1ccncc1	42*	176	22µM*	29	i	-22%
CN1CCN(C(=O)CCN2C(=O)/C(=C/c3ccccc3Cl)SC2=S)CC1	-4	-97*	43%	-22	?	-57%
Cn1sc2ccccc2c1=O	-7	-100*	28µM*	-15	nt	-61%
COc1cc([C@@H]2c3cc4c(cc3C(O[C@@H]3O[C@@H]5COC(c6cccs6)O[C@H]5[C@H](O)[C@H]3O)C3COC(=O)[C@@H]32)OCO4)cc(OC)c1O (stereo partly drawn)	4	nt	nt	nt	nt	nt
COc1cc([N+](=O)[O-])cc2sc(NC(C)=O)nc12	-3	?	nt	-16	i	-2%
CCSc1ncc(Cl)c(C(=O)N(Cc2ccc(C(C)(C)C)cc2)C2CCS(=O)(=O)C2)n1 (stereo not drawn)	-6	nt	nt	nt	nt	nt
Cc1ccc(/C=N/c2sc3c(c2C#N)CCC3)o1	4	-11	37%	-5	?	-9%
O=C(NC(=O)c1ccccc1O)c1ccc(C(F)(F)F)cc1	2	-69*	?	-10	i	18%
O=C(NC(=S)Nc1ccccc1)c1cc(-c2ccccc2)nc2ccccc12	-9	24	-12%	-125*	i	14%
COc1ccccc1-c1oc2ccccc2c1C#CC1(N)CCCCC1	-7	?	?	-21	25µM*	-43%
N#Cc1ccccc1OCCCNC1CCCC1	-4	-18	21%	-80*	i	-24%
COCCCN1C(=O)C(CC(=O)NC2CCCC2)CC(C(=O)N(C(C)C)C(C)C)=C1C (stereo not drawn)	1	?	-1%	3	i	nt
O=C(NCCN1CCN(C(=O)c2ccc(Br)cc2)CC1)c1ccc(Br)cc1	-24	-24	-28%	-98*	i	9%
SMILES	DRD3 agonist	IL1B secr inh	ATXN2 expr inh	D3 antag	S2 tox	a7 integrin act
O=C(Nc1ccc(C2=NCCN2)cc1)c1ccc(C(=O)Nc2ccc(C3=NCCN3)cc2)c(Cl)c1	-1	7	nt	7	i	-5%
CCOC(=O)CC[C@H](NC(=O)Cn1cc(C)c(=O)[nH]c1=O)C(=O)OCC	6	14	3%	3	i	10%
O=C(CCCN1C(=O)/C(=C/c2cccc(Br)c2)SC1=S)Nc1cccnc1	8	-90*	?	-14	?	-52%
Cc1ccc(C)c(S(=O)(=O)Nc2ccccc2C(=O)Nc2ccccc2N2CCOCC2)c1	-4	81	-26%	-57*	i	21%
CC(c1ccccc1F)n1cc(C(=O)NCc2ccncc2)nn1 (stereo not drawn)	4	3	2%	-19	i	-22%
COc1ccc(NC(=O)Nc2cccc3c2O[C@H](CN(C)S(=O)(=O)c2cn(C)cn2)[C@@H](C)CN([C@H](C)CO)C3=O)cc1	4	13	5%	-1	i	12%
Cc1ccc(C(=O)N2CCN(CCNC(=O)C(=O)NCc3ccc(Cl)cc3)CC2)cc1	-20	0	-16%	-78*	i	27%
CCc1ccc(N2CSC3=C(C#N)C(c4cccs4)CC(=O)N3C2)cc1 (stereo not drawn)	3	-2	22%	-61*	i	-55%
O=C(c1ccc(Cl)cc1)N1CCCCC(Sc2nnc(-c3ccc4c(c3)OCO4)o2)C1=O (stereo not drawn)	1	23	2.2µM*	25	i	0%
CC(Sc1nnc(-c2ccc(Cl)cc2Cl)n1Cc1ccccc1)C(=O)Nc1nccs1 (stereo not drawn)	1	-24	-9%	11	i	-29%
CCCC(=O)c1c[nH]c(C(=O)NCCc2ccccn2)c1	3	-4	21%	6	?	-3%
CCCc1cc(=O)oc2cc(C)cc(OC(C)C(=O)NCC3CCC(C(=O)O)CC3)c12 (stereo not drawn)	4	11	-5%	15	i	16%
O=C(c1ccccc1Br)N1CCN(c2ccccc2)CC1	14	-10	-9%	27	i	-22%[7.66 µM]
Cc1ccc(S(=O)(=O)N2CCN(C(=O)CN3CCCCC3)C2C(C)C)cc1 (stereo not drawn)	3	0	2%	15	i	-16%
CCCc1cc(=O)[nH]c(Nc2cc(Cl)ccc2OC)n1	-30	nt	8%	nt	i	nt
S=C(NCc1ccccn1)Nc1ccc(Cl)c(Cl)c1	-6	-63*	7%	-25	i	11%
O=C(O)CNCC1COc2ccccc2O1 (stereo not drawn)	0	-10	4%	16	i	3%
CCOc1ccc(S(=O)(=O)N(CC(=O)NC2CCCC2)c2ccc(F)cc2)cc1	8	4	-11%	-52*	i	9%
CCOc1ccccc1CN1CCN(Cc2[nH]c3ccccc3c2C)CC1CCO (stereo not drawn)	-4	-9	nt	-53*	i	-26%
CC1(C)C(C(N)=O)C(=O)NC(=O)C1C(N)=O (stereo not drawn)	-4	-3	nt	7	i	-6%
